Shown are actives, neighbours in structure and some others; about 1.7% of the full set was active somewhere.
PTHR1 ag – PTHR1 (human) receptor agonism. HEK293 GP2 PTHR1 cells, GloSensor cAMP luminescence, 1 h. 0.075% of 410,000 active. Q03431. Potency, µM (titrated, usually from 115 µM), for inactives: top-dose activation, hits mostly activators; note: nearly all actives have a fitted effect of over 55% in size
Target sequence (Q03431 whole entry, looked up): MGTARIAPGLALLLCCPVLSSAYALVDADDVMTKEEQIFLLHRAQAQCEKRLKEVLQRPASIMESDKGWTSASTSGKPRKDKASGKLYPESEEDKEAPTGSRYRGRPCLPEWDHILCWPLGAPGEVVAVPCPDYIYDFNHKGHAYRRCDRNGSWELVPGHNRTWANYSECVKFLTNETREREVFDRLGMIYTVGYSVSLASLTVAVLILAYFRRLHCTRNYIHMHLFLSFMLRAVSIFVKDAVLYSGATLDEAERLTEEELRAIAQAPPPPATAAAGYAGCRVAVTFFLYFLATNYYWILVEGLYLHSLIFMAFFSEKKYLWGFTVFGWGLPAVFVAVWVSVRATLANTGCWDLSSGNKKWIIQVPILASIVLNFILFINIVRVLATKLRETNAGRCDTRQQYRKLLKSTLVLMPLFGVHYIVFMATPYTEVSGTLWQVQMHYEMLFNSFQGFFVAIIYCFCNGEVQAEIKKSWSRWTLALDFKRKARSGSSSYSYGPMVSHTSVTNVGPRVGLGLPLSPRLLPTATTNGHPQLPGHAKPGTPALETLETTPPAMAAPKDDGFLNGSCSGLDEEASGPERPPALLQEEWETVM
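HEK-293-derived GP2 cells expressing PTHR1 and a GloSensor cAMP reporter, 3,000/well, plated overnight, given luciferin plus IBMX (each 0.5 mM as added) for 1 h at 37 °C, then compound for 1 h at 37 °C. Luminescence was read after 15 min at room temperature.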
GLP1R cytotox – cytotoxicity counter-screen for GLP-1 receptor inverse agonists; HEK293 cAMP-luciferase reporter cells, luminescence, 24 h; Potency, µM (titrated, usually from 38.3 µM), for the others: at the top dose activity change, negative = inhibition, hits mostly inhibitors; 0.13% of 410,000 active; AID 624418;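 note: loss of luciferase light is scored as toxicity; % is set by controls: 0 for no effect and ±100 for the full control effect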
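1536-well qHTS counterscreen of the MLSMR; 200 cells/uL, 12 h pre-incubation, 23 nL cpd, 24 h at 37 deg C 5% CO2, luciferase detection reagent, 12 min RT, luminescence. Inhibition = undesired.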
GLP-1R agonist – GLP-1 receptor (human) agonism | P43220 | HEK293 GLP-1R CRE-luciferase, luminescence, 4-6 h; cells express a hypersensitive GLP-1R form | Potency, µM (series often up to 45.6 µM), inactives show at the highest dose activation, hits mostly activators | 0.007% of 380,000 active | AID 624172; note: % of control where 0% means no effect
GLP-1R inv ag – acts as inverse agonist at human GLP-1 receptor | HEK293 GLP-1R CRE-luciferase, luminescence, 24 h; GLP-1R form is constitutively active | Potency, µM (series often up to 38.3 µM), for inactives: at the top dose activity change, negative = inhibition, most hits filed as inhibitors | 1.6% of 410,000 active; note: % is set by controls: 0 for no effect and ±100 for the full control effect; nearly all actives have a fitted effect of over 55% in size
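Readout was luciferase luminescence, measured 12 min after detection reagent at room temperature. Beforehand, GLP-1R reporter HEK293 cells had sat 12 h, then received compounds for 24 hr at 37 deg C.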
Active calls of the source: *; ! = not confirmed by another sample; [ ] = another dose, or the depositor's remark. Calls come from the whole dose curve; as a rule, active = well fitted curve in the direction sought with a large enough effect; inconclusive = small, poorly fitted or top-dose-only effect, or another doubt; inactive = no such curve, though single readings can be large; an effect the other way counts as inactive or inconclusive. Potency is the fitted concentration of half-maximal effect.

Results for COc1cc(NC(=O)CCS(=O)(=O)c2ccc3c(c2)n(C)c(=O)c(=O)n3C)cc(OC)c1 ?
PTHR1 ag: 22.4µM*!; GLP1R cytotox: -10.1%; GLP-1R agonist: -6.1%; GLP-1R inv ag: -7.2%

How did CO/N=C(\C(=O)N[C@@H]1C(=O)N2C(C(=O)OCOC(=O)C(C)(C)C)=C(C)CS[C@H]12)c1csc(N)n1 do in these assays?
GLP-1R agonist: -5.0%

Results for CCN1c2ccccc2-c2nc(SCC(=O)Nc3cc(F)ccc3F)ncc2S1(=O)=O ?
PTHR1 ag: inactive; GLP1R cytotox: -2.4%; GLP-1R inv ag: -8.1%

What do the screens show for `CCOC(=O)c1cnc(-n2nc(C)cc2C)nc1Nc1ccc(N(C)C)cc1`?
PTHR1 ag: -34.3%; GLP1R cytotox: 1.12µM*; GLP-1R agonist: 5.5%; GLP-1R inv ag: 1.58µM*

What do the screens show for `CCOc1cc(CNC(=O)c2ccc3c(c2)nc2n3CCCCC2)ccc1OC`?
PTHR1 ag: -17.1%; GLP1R cytotox: 21.7%; GLP-1R inv ag: 54.6%

What do the screens show for `Cc1ccc(NS(=O)(=O)c2ccc3[nH]c4c(c3c2)CCCCC4)cc1`?
PTHR1 ag: inactive; GLP1R cytotox: inconclusive; GLP-1R inv ag: 11.2µM*

How did CCOC(=O)c1ccc(NC(=O)Nc2ccc3snnc3c2)cc1 do in these assays?
PTHR1 ag: -4.1%; GLP1R cytotox: -5.2%; GLP-1R agonist: 11.5%; GLP-1R inv ag: -2.8%

What do the screens show for `CC(C)(C)CC(=O)OCC(=O)[C@@]12OC(C)(C)O[C@@H]1C[C@H]1[C@@H]3CCC4=CC(=O)C=C[C@]4(C)[C@@]3(F)[C@@H](O)C[C@]12C`?
GLP-1R agonist: -2.7%

Results for CCOC(=O)/C(=N\Nc1ccc(Br)cc1)N1CCN(c2ccccc2OC)CC1 ?
PTHR1 ag: inactive; GLP1R cytotox: inconclusive; GLP-1R agonist: 0.9%; GLP-1R inv ag: 2.24µM*

How did CCN(CC)S(=O)(=O)c1ccc2c(c1)N(CC(=O)N1CCN(c3ccccc3F)CC1)C(=O)CO2 do in these assays?
PTHR1 ag: inactive; GLP1R cytotox: -11.5%; GLP-1R agonist: 13.2%; GLP-1R inv ag: -15.9%

Results for O=C(CNc1cccc(S(=O)(=O)N2CCCCCC2)c1)Nc1cccc([N+](=O)[O-])c1 ?
PTHR1 ag: -36.0%; GLP1R cytotox: inconclusive; GLP-1R agonist: 2.2%; GLP-1R inv ag: 7.08µM*

How did COc1ccccc1C(=O)NCCSCc1c(F)cccc1Cl do in these assays?
PTHR1 ag: -22.7%; GLP1R cytotox: 3.3%; GLP-1R agonist: 14.1%; GLP-1R inv ag: inconclusive

How did OCC1(Cc2ccccc2)CCN(Cc2cnc(-c3cccc4ccccc34)nc2)CC1 do in these assays?
PTHR1 ag: -18.0%; GLP1R cytotox: -17.4%; GLP-1R agonist: 15.6%; GLP-1R inv ag: 8.91µM*

How did CC(=O)Nc1ccc(C(=O)OCC(=O)NCc2ccccc2)cc1 do in these assays?
PTHR1 ag: -56.9%; GLP1R cytotox: -18.2%; GLP-1R agonist: 2.0%; GLP-1R inv ag: -18.2%

How did CC1(C)Cc2c(cnn2-c2cccc(F)c2)C(NC(=O)CSc2ccccn2)C1 (configuration not stated) do in these assays?
PTHR1 ag: -41.2%; GLP1R cytotox: 61.6%; GLP-1R agonist: 13.0%; GLP-1R inv ag: inconclusive

Results for CCCCn1c(SCC(=O)N2c3ccccc3Sc3ccccc32)nc2c1c(=O)n(C)c(=O)n2C ?
PTHR1 ag: -28.3%[57.5 µM]; GLP1R cytotox: -29.8%; GLP-1R agonist: 3.0%; GLP-1R inv ag: 11.2µM*

What do the screens show for `O=C(O)c1[nH]c2ccc(Cl)cc2c1CC(=O)N1CCN(C(=O)c2ccco2)CC1`?
PTHR1 ag: inactive; GLP1R cytotox: 5.1%; GLP-1R agonist: -23.6%; GLP-1R inv ag: 8.6%

Results for O=C(Nc1cccc(-c2nnc(-c3ccco3)o2)c1)C(c1ccccc1)c1ccccc1 ?
PTHR1 ag: -9.3%[57.5 µM]; GLP1R cytotox: 10.9%; GLP-1R agonist: -1.6%; GLP-1R inv ag: 8.91µM*

What do the screens show for `CN(C)c1ccc(CN(Cc2ccco2)C(=O)c2ccc(C(C)(C)C)cc2)cc1`?
PTHR1 ag: -25.4%; GLP1R cytotox: -0.1%; GLP-1R inv ag: 11.2µM*

What do the screens show for `S=C(Nc1ccc(Cl)cc1)NC1CCCCC1`?
PTHR1 ag: -13.2%; GLP1R cytotox: inconclusive; GLP-1R agonist: 11.9%; GLP-1R inv ag: 10µM*

Results for Cc1ccc2c(c1)c(=O)c1ccccc1n2CCCC(=O)Nc1ccc(C)c(F)c1 ?
PTHR1 ag: -24.3%; GLP1R cytotox: 150.4%; GLP-1R inv ag: inconclusive

Results for COC(=O)c1ccc(NC(=O)CN2CCN(S(=O)(=O)c3ccc(Br)cc3)CC2)cc1 ?
PTHR1 ag: -12.2%; GLP1R cytotox: -20.6%; GLP-1R agonist: -1.0%; GLP-1R inv ag: 3.55µM*!

How did CC1CCCC(C)N1C(=O)CSc1nnnn1-c1cccc2c1CCCC2 (configuration not stated) do in these assays?
PTHR1 ag: -0.8%[57.5 µM]; GLP1R cytotox: -5.7%; GLP-1R agonist: -2.0%; GLP-1R inv ag: 7.94µM*

What do the screens show for `Cc1c(C(=O)NCCSCc2c(F)cccc2Cl)cnn1-c1ccc(Cl)cc1`?
PTHR1 ag: -29.2%; GLP1R cytotox: 0.0%; GLP-1R agonist: 17.3%; GLP-1R inv ag: 10µM*

How did Cc1cc2c(cc1C)CSC(c1ccccc1OC(=O)C(C)(C)C)SC2 do in these assays?
PTHR1 ag: inactive; GLP1R cytotox: 23.6%; GLP-1R agonist: -3.7%; GLP-1R inv ag: 10µM*

How did CC[C@@]12CCCN3CCc4c(n(c5ccccc45)C(=O)C1)[C@H]32 do in these assays?
GLP-1R agonist: -0.5%[19.8 µM]

Results for COc1ccc(CNC(=O)CN2CCC(C(=O)c3ccc(OC)cc3)CC2)cc1 ?
PTHR1 ag: inactive; GLP1R cytotox: inconclusive; GLP-1R agonist: -5.8%; GLP-1R inv ag: 10µM*

What do the screens show for `C(#Cc1ccc(C#CCN2CCCC2)cc1)CN1CCCC1`?
PTHR1 ag: -18.7%; GLP1R cytotox: inconclusive; GLP-1R agonist: 5.7%; GLP-1R inv ag: 3.55µM*

What do the screens show for `COc1cccc(/C=N/NC(=O)C(C)n2nc(C)c([N+](=O)[O-])c2C)c1O` (configuration not stated)?
PTHR1 ag: inactive; GLP1R cytotox: inconclusive; GLP-1R agonist: -2.7%; GLP-1R inv ag: 1.78µM*

Results for C=CCn1c(Cc2cccs2)nnc1SCC(=O)c1cccc(Br)c1 ?
PTHR1 ag: inactive; GLP1R cytotox: -9.4%; GLP-1R agonist: 5.6%; GLP-1R inv ag: 5.62µM*

What do the screens show for `CC(C)CCNC(=O)C(c1ccco1)N(Cc1ccc(F)cc1)C(=O)c1snc(C(N)=O)c1N` (configuration not stated)?
PTHR1 ag: inconclusive; GLP1R cytotox: 1.1%; GLP-1R agonist: -3.3%; GLP-1R inv ag: 3.55µM*

What do the screens show for `CC(C)c1ccccc1NC(=O)Cn1cnc2c1c(=O)n(C)c(=O)n2C`?
PTHR1 ag: -11.0%; GLP1R cytotox: -2.8%; GLP-1R inv ag: -1.0%

Bioassay records: PubChem, National Center for Advancing Translational Sciences (NCATS)
